High-throughput results: PubChem, several laboratories
This is a sample that favours compounds with a hit; in the whole collection about 7.4% have one here.
M1 antagonist – M1 muscarinic receptor (rat) antagonism; CHO-M1 cells, Fluo-4 calcium, ACh EC80 antagonist mode; active compounds read low; hit rate 3.4% among 64,000; AID 628; P08482; B-score at 10 µM;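 active = calcium fluorescence response, raw or row-and-column corrected B-score, differing from the plate sample mean either way at a set confidence level, mostly lower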
Target sequence (P08482 whole entry, looked up): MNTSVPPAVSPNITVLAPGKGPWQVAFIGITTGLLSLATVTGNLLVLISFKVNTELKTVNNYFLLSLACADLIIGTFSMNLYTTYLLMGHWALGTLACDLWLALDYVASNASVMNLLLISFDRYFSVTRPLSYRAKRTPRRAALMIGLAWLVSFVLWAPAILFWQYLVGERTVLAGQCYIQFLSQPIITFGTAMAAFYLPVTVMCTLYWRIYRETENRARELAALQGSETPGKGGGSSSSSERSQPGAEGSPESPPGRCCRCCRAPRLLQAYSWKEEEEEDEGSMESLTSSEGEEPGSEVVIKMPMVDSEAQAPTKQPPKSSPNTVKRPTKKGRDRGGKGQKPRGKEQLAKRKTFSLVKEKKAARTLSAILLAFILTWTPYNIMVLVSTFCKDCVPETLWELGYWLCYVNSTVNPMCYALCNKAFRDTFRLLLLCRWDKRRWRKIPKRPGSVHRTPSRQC
FXIIa inh mix – blocks human factor XIIa in pooled compound mixtures; P00748; inhibition, % at 5 µM; purified FXIIa, fluorogenic substrate; hit rate 0.2% among 62,000;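 also: 0% = enzyme without compound and 100% = no enzyme blank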
hDAT+cocaine – modulates human dopamine transporter uptake under cocaine; Q01959; LLC-PK1 hDAT cells, [14C]-dopamine uptake with cocaine IC80; actives deviate in either direction; B-score at 10 µM; hit rate 1.3% among 110,000; AID 449768;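 active = Z score or B-score, a plate-position-corrected score, falls beyond the plate's 99.7% confidence bounds, in either direction; inactive = both scores lie inside the 99.7% bounds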;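 also: scored against the spread of the other compound wells on the same plate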
D1 mod – allosterically modulates the human D1 dopamine receptor. HEK293 D1, CRE-luciferase, dopamine EC30 potentiation; actives deviate in either direction. B-score at 10 µM. P21728. hit rate 5.9% among 58,000;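 active = luminescence count or its row- and column-corrected plate score outside the 99.7% band of the plate's sample wells, on either side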
M1 agonist – agonists of M1 muscarinic receptor; CHO-M1 cells, Fluo-4 calcium fluorescence, agonist mode; active compounds read high; B-score at 10 µM; hit rate 3% among 64,000;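 active = fluorescence rise, raw or as B-score row- and column-corrected plate score, outside the 99.7% band of its plate's samples, either direction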
FXIa mix inh – blocks human factor XIa in pooled compound mixtures | purified FXIa, fluorogenic substrate | hit rate 0.19% among 62,000 | inhibition, % at 5 µM;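 also: each value is inhibition by a whole ten-compound pool holding the compound; 0% = enzyme with no mixture and 100% = wells lacking enzyme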
* hit, by the source's call; nt = no result shown. Rule as the data show it, unless noted: active = inhibition above about 20% (passing the limit was not always enough); inactive = the rest.

SMILES | M1 antagonist | FXIIa inh mix | hDAT+cocaine | D1 mod | M1 agonist | FXIa mix inh
CCCC(=O)Nc1ccc(C(=O)Nc2nnc(COCC)s2)cc1 | nt | nt | -7.85* | nt | nt | nt
CC(=O)c1cccc(NC(=O)NCc2ccccn2)c1 | 1.14 | 9.4 | 1.17 | -1.38 | 3.1* | -0.3
COc1ccc(NC(=O)C2CCN(C(=O)c3ccccc3)CC2)c(OC)c1 | -0.569 | 1.6 | 1.59 | -0.71 | -0.00687 | 8.3
COc1ccc(Cn2nnnc2CN(Cc2cc3cccc(C)c3[nH]c2=O)C2CCCC2)cc1 | 1.11 | -14.8 | -0.00129 | -3.33* | 2.17 | 0.9
O=C(Cc1cccs1)N1CCC(c2nc3c(nnn3Cc3ccccc3)c(=O)[nH]2)CC1 | 1.37 | 6.1 | 1.88 | 0.164 | -0.515 | 6.8
COc1ccc(S(=O)(=O)NC(CC(=O)NCCc2ccccc2)c2ccco2)cc1 (stereo not given) | nt | nt | 0.203 | nt | nt | nt
CC(C)NC(=O)NC(=O)COC(=O)c1ccccc1Oc1ccccc1 | nt | nt | -1.19 | nt | nt | nt
CCCCN(CCCNC(=O)c1ccc2nc(N3CCOCC3)sc2c1)Cc1ccccc1 | nt | nt | 2.62* | nt | nt | nt
CCOC(=O)CC(=O)Nc1ccc(C)cc1 | nt | nt | -0.0393 | nt | nt | nt
COc1ccccc1-c1c(C)nn2c(N3CCN(c4ccccc4OC)CC3)cc(C)nc12 | -0.223 | 1.0 | -0.724 | -0.0676 | -0.0621 | -5.5
Cc1ccccc1OCC(=O)Nc1ccc(N2CCN(S(C)(=O)=O)CC2)cc1 | 0.367 | 4.3 | -8.1* | 0.477 | -1.64 | 5.5
CC1CCCC(C)N1C(=O)CSc1nnnn1-c1cccc2c1CCCC2 (stereo not given) | nt | nt | 0.685 | nt | nt | nt
CCCCCn1c(C(Cc2ccccc2)NC(C)=O)nc2ccccc21 (stereo not given) | nt | nt | 0.32 | nt | nt | nt
O=C(COc1ccccc1Cl)Nc1ccc(Cl)cn1 | nt | 14.4 | 0.113 | -1.48 | nt | 12.7
Cn1c(CSCc2ccccc2)nnc1SCC(=O)Nc1nccs1 | nt | nt | 0.32 | nt | nt | nt
Cc1nc2ccccc2c(=O)n1NC(=O)COc1ccccc1 | nt | nt | -0.438 | -2.93* | nt | nt
O=C(Nc1ccc(-n2cnnn2)cc1)C1CCC1 | 0.0546 | 20.2* | -0.379 | nt | -0.0355 | 7.1
CCOC(=O)c1c(CN(CC)CC)oc2ccc(OC)cc12 | nt | nt | -0.859 | nt | nt | nt
CCOC(=O)c1sc(-c2ccc(F)cc2)cc1N | nt | nt | 0.232 | nt | nt | nt
COc1ccc(NC(=O)CN2C(=O)C(C)Oc3ccccc32)c(OC)c1 (stereo not given) | 0.00377 | 6.7 | 2.28* | -0.621 | 0.0731 | -5.7
CCOc1ccc2[nH]c(=O)c(CN(Cc3nnnn3Cc3ccco3)C3CCCCC3)cc2c1 | -1.49 | -11.1 | -0.247 | nt | 3.64* | 5.3
CCCCCCn1c(SCC(C)C)nc2c1c(=O)[nH]c(=O)n2C | 0.846 | 4.9 | 0.286 | 27.2* | -0.409 | -0.2
NC(=O)CSc1nnc(-c2ccc(S(=O)(=O)N3CCOCC3)cc2)n1Cc1ccccc1 | 2.34* | 6.3 | -0.0116 | nt | -0.909 | 7.7
COc1ccc(S(=O)(=O)N2CCCC(C(=O)Nc3cccc(C(C)=O)c3)C2)cc1 (stereo not given) | 0.0272 | 8.8 | 1.86* | -1.2 | 0.228 | 3.4
COC(=O)c1ccc(C2C(C(=O)OC(C)C)=C(C)N=C3SCCC(=O)N32)cc1 (stereo not given) | -0.131 | 8.0 | nt | 0.392 | -0.217 | -0.1
SMILES | M1 antagonist | FXIIa inh mix | hDAT+cocaine | D1 mod | M1 agonist | FXIa mix inh
O=C(NC12CC3CC(CC(C3)C1)C2)N1CCC(O)CC1 | -0.0175 | 9.9 | -0.297 | 0.0836 | 0.429 | -4.4
CCCCOc1ccc(C(=O)Nc2ccc(N3CCN(C)CC3)cc2)cc1 | -2.39 | 2.9 | -0.248 | -3.16* | -0.314 | 9.0
COc1cc(C2NC(=O)NC(C)=C2C(=O)OC2CCCCC2)cc(Br)c1O (stereo not given) | 0.422 | -1.4 | 1.77 | -4* | -0.96 | 43.5
CCC(C(=O)NCc1ccc(F)cc1)N(Cc1ccco1)C(=O)c1snc(C(N)=O)c1N (stereo not given) | 0.389 | 9.9 | 4.26* | 0.0219 | 1.15 | -1.7
O=C(Cn1cnc2ccccc21)OCC(=O)N1CCCc2ccccc21 | -0.197 | -14.4 | 1.41 | -0.162 | -2.38* | 3.3
Cc1cc(C)c(S(=O)(=O)n2nc(C)c(Br)c2C)c(C)c1 | 0.526 | 5.0 | nt | 0.402 | -0.197 | 0.3
CN=c1scc(C)n1/N=C/c1ccc(O)cc1 | 0.0393 | 2.4 | 0.363 | -2.78 | -1.13 | 1.4
O=C(CSc1nc2c(sc3ccccc32)c(=O)n1CCCN1CCCC1)NCC1CCCO1 (stereo not given) | nt | nt | 0.797 | nt | nt | nt
